Rows were chosen to be rich in hits. Some 1.6% of all compounds tested hit in one or more screens of this group.
NSD2 inh: inhibitors of human histone methyltransferase NSD2; hit rate 0.54% among 310,000; NSD2 peptide methylation, AlphaScreen, 120 min; inhibition, % at 12.5 µM; O96028; in the data active = inhibition above about 50%
V-ATPase pH: alters yeast V-ATPase proton transport | response, % at 10 µM | hit rate 0.37% among 350,000 | S. cerevisiae, pHLuorin cytosolic pH fluorescence | AID 504577; in the data active = response mostly above about 7.3%, no sharp cut-off; inactive = mostly below about 5.4%; also: actives read high
NPR2 activator: GC-B (human) receptor activation; P20594; HEK293-GC-B cells, CNP EC30, cGMP TR-FRET; 0% at EC30 CNP, 100% saturating CNP; activation, % at 10 µM; hit rate 0.11% among 370,000;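 active = activation at 10 µM reaching about 35% in either raw or pattern-adjusted values, limit read from the data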
Target sequence (P20594 whole entry, looked up): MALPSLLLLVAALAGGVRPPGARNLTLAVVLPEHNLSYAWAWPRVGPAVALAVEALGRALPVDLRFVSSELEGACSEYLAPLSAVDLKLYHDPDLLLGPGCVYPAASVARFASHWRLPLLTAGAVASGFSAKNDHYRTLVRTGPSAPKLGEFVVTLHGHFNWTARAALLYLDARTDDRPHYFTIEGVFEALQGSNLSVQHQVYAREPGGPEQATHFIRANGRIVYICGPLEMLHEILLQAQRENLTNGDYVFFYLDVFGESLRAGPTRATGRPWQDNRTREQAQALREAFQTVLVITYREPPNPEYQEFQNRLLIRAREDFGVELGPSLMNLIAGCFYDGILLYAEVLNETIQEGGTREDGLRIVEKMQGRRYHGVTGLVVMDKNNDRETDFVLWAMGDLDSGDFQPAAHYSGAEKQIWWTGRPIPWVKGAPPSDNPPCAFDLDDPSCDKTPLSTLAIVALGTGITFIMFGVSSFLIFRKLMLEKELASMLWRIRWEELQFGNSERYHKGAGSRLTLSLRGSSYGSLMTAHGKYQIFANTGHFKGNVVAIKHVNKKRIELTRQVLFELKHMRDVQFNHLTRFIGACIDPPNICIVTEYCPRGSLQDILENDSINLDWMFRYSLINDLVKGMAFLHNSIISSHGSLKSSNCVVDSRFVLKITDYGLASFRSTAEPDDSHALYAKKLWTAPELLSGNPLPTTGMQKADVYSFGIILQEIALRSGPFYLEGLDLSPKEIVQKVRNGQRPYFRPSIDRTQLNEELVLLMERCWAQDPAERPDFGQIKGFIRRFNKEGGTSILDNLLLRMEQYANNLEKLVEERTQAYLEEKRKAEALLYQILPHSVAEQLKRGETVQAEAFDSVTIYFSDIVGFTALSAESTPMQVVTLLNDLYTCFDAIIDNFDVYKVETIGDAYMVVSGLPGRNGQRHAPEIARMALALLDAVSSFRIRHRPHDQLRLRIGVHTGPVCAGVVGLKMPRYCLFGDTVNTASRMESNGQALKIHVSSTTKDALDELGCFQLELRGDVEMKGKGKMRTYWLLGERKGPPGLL
Rce1 inh: inhibitors of yeast Ras-converting enzyme; Q03530; yeast membranes, quenched prenylated peptide cleavage fluorescence; calls only; hit rate 0.27% among 290,000;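 active = fall in fluorescence gain of 50% or more versus controls, with final raw signal at or below 3038400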;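 also: plate controls were neutral control wells for no effect and wells lacking membranes for full effect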
Efflux pump mplx: inhibitors of Candida antifungal efflux pumps expressed in yeast. S. cerevisiae Candida pump triplex, Nile Red efflux. inhibition, % at 10 µM. hit rate 0.44% among 330,000;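 active = plate passing quality check with inhibition over a set limit, or well fluorescence over plate mean plus 4 SD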;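 also: Nile Red retained in pooled yeast measured as flow cytometry median fluorescence; 0% = buffer negative control and 100% = Enniatin B positive control; higher means more Nile Red kept so more efflux inhibition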
GC-A act: GC-A (human) enzyme activation. activation, % at 10 µM. HEK293 GC-A cells, cGMP TR-FRET, EC30 ANP; 0% at EC30 ANP, 100% saturating ANP. AID 1671463. hit rate 0.14% among 370,000; in the data active = activation above about 40%
Cmpd fluor yeast: flagged as fluorescent in efflux inhibitor counter-screen; shares compounds with Efflux pump mplx; fluorescence ratio to DMSO, % at 10 µM; hit rate 4% among 1,700; S. cerevisiae AD/pABC3, compound fluorescence, flow cytometry;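 active = fluorescence ratio to DMSO above its plate's cutoff, the plate mean ratio plus 5 SD, cut at about 210% in these data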;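 also: unstained yeast with no Nile Red so the signal is compound autofluorescence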
CaMdr1 efflux inh: blocks the Candida albicans Mdr1 efflux pump in yeast; shares compounds with Efflux pump mplx; S. cerevisiae AD/CaMDR1, Nile Red efflux, flow cytometry; inhibition, % at 10 µM; hit rate 1% among 1,700; AID 588518; in the data active = inhibition above about 26%;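 also: 0% = DMSO vehicle and 100% = reference inhibitor; higher means more Nile Red retained so more efflux inhibition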
Cdr2 pump inh: Candida Cdr2 efflux pump inhibition | S. cerevisiae AD/CaCDR2, Nile Red retention, flow cytometry | shares compounds with Efflux pump mplx | Nile Red retention ratio vs DMSO, % at 10 µM | AID 588520 | hit rate 4% among 1,700; in the data active = Nile Red retention ratio vs DMSO above about 190%;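 also: higher ratio means more blocking of Cdr2 efflux of the dye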
CaCdr1 efflux inh: blocks the Candida albicans Cdr1 efflux pump in yeast; shares compounds with Efflux pump mplx; S. cerevisiae AD/CaCDR1, Nile Red efflux, flow cytometry; inhibition, % at 10 µM; hit rate 1% among 1,700; AID 588522;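 active = inhibition above the screen-wide mean plus twice its standard deviation, cut at about 32% in these data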
Starred values were filed as active, the others as inactive; i = inactive; x = no result shown; + = active, no number.

SMILES	NSD2 inh	V-ATPase pH	NPR2 activator	Rce1 inh	Efflux pump mplx	GC-A act	Cmpd fluor yeast	CaMdr1 efflux inh	Cdr2 pump inh	CaCdr1 efflux inh
NC1=NC[C@H](Cc2ccc(O)cc2)N1CCc1cccc(F)c1	x	-4	3	i	0	1	90	0	85	0
Cc1ccc(CN2CC(C(=O)Nc3ccc(S(=O)(=O)N4CCCCC4)cc3)CC2=O)cc1 (stereo not given)	0	3	-5	i	16*	1	97	0	110	0
Nc1ccc(N2CCCCC2)c2nonc12	83*	0	0	i	0	-4	x	x	x	x
CCOC(=O)c1c(/N=C/N(C)C)sc(/C=N/Nc2ccccc2)c1-c1ccc(Cl)cc1	x	-2	-8	i	0.6*	0	103	0	114	0
O=S(=O)(c1ccccc1F)N1CCC(c2nc3ccccc3o2)CC1	4	x	-7	x	x	-4	x	x	x	x
N#C/C(=C\c1cccs1)c1nc2ccccc2[nH]1	x	0	2	i	0	4	x	x	x	x
O=C(CSc1nnc(COc2ccccc2)n1-c1ccccc1)Nc1ccc(S(=O)(=O)Nc2nccs2)cc1	6	x	0	x	x	-2	x	x	x	x
Nc1nonc1-n1nnc(C(=O)N/N=C/c2ccccc2)c1CSc1ccccc1	-2	-2	-2	x	1	-2	108	0	101	0
COC(=O)C(O)(NC(=O)c1ccncc1)C(F)(F)F (stereo not given)	x	2	3	i	0	1	x	x	x	x
O=C(N1CCOCC1)N1CCN(S(=O)(=O)c2cccc([N+](=O)[O-])c2)CC1	3	3	2	i	1.8*	3	104	0	96	0
Nn1c(SCC(=O)Nc2ccccc2-c2ccccc2)nnc1-c1n[nH]c2c1CCC2	1	x	-11	x	x	-10	x	x	x	x
COc1cccc(C2c3c(C)nn(-c4ccc([N+](=O)[O-])cc4)c3N=C3C(=O)Nc4ccccc4N32)c1 (stereo not given)	-6	-1	1	i	0.4*	-11	103	0	98	0
O=c1c(-c2ccccc2)c(O)c2cccc3c2n1CCC3	-6	3	1	i	0	2	x	x	x	x
C/C(=N\NC(=O)CSCc1ccccc1Br)c1cccc([N+](=O)[O-])c1	0	7	-5	i	6.5*	-4	100	0	96	0
C[C@H](CO)N1C[C@H](C)[C@@H](CN(C)S(=O)(=O)c2ccccc2)Oc2c(NC(=O)Nc3ccccc3)cccc2C1=O	x	0	-1	x	1	0	100	0	106	0
O=C(CN1C(=O)CCSc2ccccc21)Nc1ccc(F)cc1	-1	-2	-8	i	0	-4	99	0	98	0
O=C(Oc1cccc2ccccc12)c1ccco1	-1	-1	4	i	0	2	x	x	x	x
Cc1ccc2nc(NC(=O)CSc3nc4ccccc4o3)sc2c1	x	0	-1	i	0.6*	2	154	1	127	0
O=C1NC(Cc2ccccc2)c2nc3ccc(Cl)cc3c(=O)n2-c2cc3ccccc3cc21 (stereo not given)	x	-1	10	x	x	-1	x	x	x	x
C[C@H]1[C@@H](OC(=O)NCc2cccc(C(F)(F)F)c2)CC[C@@]23CCCN2C(=O)CCC[C@@H]13	x	x	-2	x	x	-6	x	x	x	x
CC[n+]1c(/C=C/c2ccc(N(C)C)cc2)ccc2ccccc21	40	-2	-35	i	11*	-39	+	16	121	9
CN(Cc1ccccc1)S(=O)(=O)c1cccc(C(=O)OCc2ccccc2)c1	-3	x	2	x	x	-3	x	x	x	x
O=C(OC12CCCN(C1)/C(=C/c1ccncc1)C2)c1ccc(Cl)cc1 (stereo not given)	x	x	-1	x	x	-3	x	x	x	x
O=C(c1cc2c(s1)CCCC2)N1CCN(S(=O)(=O)c2ccccc2C(F)(F)F)CC1	20	-4	-2	i	6.7*	5	108	0	106	0
CCOc1ccc(NC(=O)CSc2nnc(CCNC(=O)c3ccc(OC)cc3)n2C)cc1	26	-1	1	i	-1	-3	x	x	x	x
SMILES	NSD2 inh	V-ATPase pH	NPR2 activator	Rce1 inh	Efflux pump mplx	GC-A act	Cmpd fluor yeast	CaMdr1 efflux inh	Cdr2 pump inh	CaCdr1 efflux inh
NC1=NC[C@H](Cc2ccc(O)cc2)N1CC1CCCCC1	x	-17	1	i	0	1	101	0	96	0
COc1ccc(N2CCN(CCNS(=O)(=O)c3cccs3)CC2)cc1	2	x	-1	x	x	0	x	x	x	x
CN(C)C(=O)c1ccc(NC(=O)c2ccc(-c3ccc(Cl)cc3)o2)cc1	-2	-2	8	x	0.6*	12	108	0	110	0
CC(=O)c1c(COC(=O)c2ccccc2)nc2ccccc2[n+]1[O-]	15	0	5	i	1.8*	1	95	0	105	0
CCN1/C(=C2/SC(=S)N(NC(C)=O)C2=O)Sc2ccccc21	2	-2	-4	i	0.8*	-7	100	0	96	0
O=C(Nc1cccnc1)c1ccc(-c2ccc(Cl)cc2)o1	-7	1	-1	i	0	-2	x	x	x	x
COc1ccc(CC(=O)O/N=C(\N)c2ccc(C)cc2)cc1	-5	-3	4	i	0	5	114	0	117	0
CCC1=C(OC(=O)N(CC)CC)N2C(=O)OC(=NCCc3c[nH]c4ccccc34)[C@]2(Cc2ccccc2)[C@H]2C1=CC[C@H]1C(=O)N(C)C(=O)[C@H]12	x	0	-7	i	96*	-7	112	39*	125	1
COC(=O)[C@]12C[C@H](CC(=O)NCCc3ccccc3OC)C(=O)N(Cc3ccco3)C1=C[C@H](C(C)(C)C)O[C@@H]2C	x	x	-10	x	x	-16	x	x	x	x
Cc1ccc(C)c(OCc2cc(C(=O)N3CCOCC3)no2)c1	-1	-4	0	i	0	2	x	x	x	x
